According to the supplement of paper PMC6555819:

What was measured:
Test in all cases: PBM binding z-score (relative to random genomic background probes); higher = stronger binding; sequences stand for … in GC…GCGATTGACAGCGTAGAATGAAGG
[1] = system: RARg:RXRa (NR concentration 270 nM, RXRa partner concentration 90 nM)
Summary of the method: (§1)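 Ligand-free nuclear receptor dimers were applied to custom Agilent 4×180K protein-binding microarrays whose double-stranded probes carried direct-repeat seeds, single-nucleotide variants, half-site ablations and random human genomic background sequences in 34-nt variable regions. Incubation lasted 1 h. Binding z-scores were computed against the random background probes from regression-normalized fluorescence.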

[2] = system: RARg homodimer (NR concentration 270 nM)
Summary of the method: as §1

[3] = system: RXRa DBDmut IVT, anti-RXR (DBD mutation: RXRa K156A/R161A, NR concentration 90 nM)
Summary of the method: as §1

[4] = system: RXRa homodimer (NR concentration 180 nM)
Summary of the method: as §1

[5] = system: THRa:RXRa (NR concentration 90 nM, RXRa partner concentration 90 nM)
Summary of the method: as §1

[6] = system: THRa homodimer (NR concentration 90 nM)
Summary of the method: as §1

[7] = system: VDR homodimer (NR concentration 270 nM)
Summary of the method: as §1

Row | Sequence | PBM binding z-score [1] | PBM binding z-score [2] | PBM binding z-score [3] | PBM binding z-score [4] | PBM binding z-score [5] | PBM binding z-score [6] | PBM binding z-score [7]
1 | CGTCAAAGTTCAAGGTCACGTAACAGAAAGCAGC | 7.15 | 8.05 | 4.52 | 7.07 | 4.54 | 4.62 | 5.21
2 | CCTTACGGGTAACGAGGTTATAGCACGACGAGCG | 1.01 | 0.837 | -0.598 | 1.43 | 1.35 | 0.247 | 0.527
3 | CAGCATAGGTCAGGGCCAGTATAGGAGGAACGTT | 3.97 | 4.39 | 0.209 | 3.33 | 1.65 | -0.231 | -0.0525
4 | CGAACTAGGTCGCCAGGACAGTGAAGAGGTTGGA | 0.757 | 1.27 | 0.47 | 0.761 | 1.68 | 0.578 | -0.15
5 | ATATGTAGTTTATCGGGTCATTCAGTTTGCGCAT | 2.41 | 1.85 | 2.32 | 2.61 | 3.42 | 3.09 | 4.13
6 | CGAACGAGGTCATTGACAGGACAGTGAATAGTAA | 7.11 | 6.33 | 4.84 | 7.11 | 4.06 | 2.45 | 5.66
7 | ACTAGTTGGTCAGCTGAGGTCACACCCAATTCGG | 3.85 | 3.86 | 1.34 | 3.47 | 5 | 4.84 | 2.67
8 | GATACAGGGTCAAGGTCAGAGTACGCGTATTGAT | 6.26 | 6.78 | 2.78 | 6.63 | 4.45 | 3.55 | 4.39
9 | TAGCCTAGGTCATTCAGGGGCCAGCATAGAAAGC | 6.31 | 4.44 | 1.98 | 2.92 | 3.55 | 0.61 | 1.44
10 | CCTACTGGGCCACGAAAGGCCATTGATTCAGTGA | 0.332 | 0.725 | -0.292 | -0.0677 | 1.15 | -0.457 | -0.271
11 | CGAACTAGGTCAAGGGACAGTGAAAGGCGACGTA | 3.82 | 4.43 | 0.75 | 2.43 | 2.63 | 0.755 | 0.0374
12 | TTACCAAGGTGAAAGGTCGTTGCTGCACGCCTTG | 4.15 | 1.94 | 0.854 | 5.85 | 3.37 | 0.758 | 1.74
13 | ATCGAAAGGTCGTGAGGTAAGTATACAGAAAGGC | 4.63 | 3.93 | 1.25 | 5.18 | 3.09 | 1.01 | 1.24
14 | CCTACTGGGCCAAAGGTGATTGATTCCAATGCTC | 0.547 | 0.234 | -0.2 | 0.624 | 0.0559 | -0.0264 | 0.165
15 | CGAACTAGGTCAAGGCCAGTGAATCTCCGCACGC | 3.79 | 4.63 | 1.47 | 2.73 | 3.12 | 0.958 | 0.111
16 | TCTAGTTGGTCACGGAGGGCACACACGACGGGTA | 2.15 | 2.4 | 0.575 | 1.35 | 1.03 | 0.258 | 0.915
17 | CGAACTAGGTCACCCAGGACAGTGAATACATTGA | 4.24 | 5.04 | 2.03 | 3.13 | 3.66 | 2.18 | 1.89
18 | CAAACTAGGTCACTAAAGGTCAAAGTCGAATGAC | 7.43 | 7.86 | 2.41 | 7.61 | 5 | 2.19 | 3.72
19 | CGAACTAGGTCAAAGGACATTGAAAGGCGACGTA | 4.1 | 4.34 | 1.63 | 3.33 | 2.82 | 0.495 | 0.442
20 | ATATGTAGGTTACATCCGGGTCATCCAGGCTATG | 3.98 | 2.1 | 0.681 | 2.89 | 3.89 | 2.64 | 2.44
21 | CCTTACGGGTCACTCCAGGTCATAGCATCGGAGT | 5.28 | 5.41 | 1.08 | 5.06 |  | 3.03 | 2.49

Row | Sequence | PBM binding z-score [1] | PBM binding z-score [2] | PBM binding z-score [3] | PBM binding z-score [4] | PBM binding z-score [5] | PBM binding z-score [6] | PBM binding z-score [7]
22 | TCTCGGAGGACACCAAAGGTCAGAGCTCGACATC | 4.82 | 5.32 | 0.814 | 4.15 | 3.65 | 1.2 | 1.11
23 | ATATGTAGGTTACCTGGGGTCATTCAGACTAGGC | 4.46 | 3.44 | 1.99 | 5.78 |  | 3.39 | 5.34
24 | GCTGCTAGGTCAACTGATGGTCACCTAAAGCTCG | 5.53 | 5.1 | 1.29 | 3.52 | 3.38 | 1.69 | 0.0494
25 | AGAATGAGGTTACCAAAGGTCAGGGAAACGCTTG | 6.29 | 5.66 | 1.72 | 7.02 |  | 2.11 | 1.92
26 | TAGCCTAAGTCATGCGGGCCAGTATAGTGTCGGC | -0.283 | -0.412 | -0.949 | -0.136 | -0.34 | -0.848 | -1.04
27 | AATACAGGGTCATCGTAGGTCAGAGTACGCACAG | 6.41 | 5.81 | 3.75 | 6.77 |  | 2.38 | 4.46
28 | ACTCGGATGACAAAGGTCAGAGCTACGCCAGTGA | 4.9 | 4.66 | 0.624 | 4.83 | 2.54 | 0.0278 | 1.1
29 | GGAACGAGGGCATTCGAGTTCATAGCATGGCGAT | 2.51 | 2.58 | 3.99 | 2.5 |  | -0.00454 | 8.72
30 | CAAACTAGGTCACGAGAGGTCAAAGTCGAATGAC | 7.59 | 8.3 | 2.82 | 7.93 |  | 2.88 | 5.09
31 | CCGAGTAGGTTACGAGGGGTCATTCAGTGCGAAT | 5.1 | 3.76 | 1.89 | 5.85 |  | 0.607 | 5.41
32 | CCTTACGGGTCACGAGGTTGTAGCACGACGAGCG | 5.67 | 5.42 | 2.05 | 6.5 | 3.19 | 0.351 | 1.99
33 | ATATGTAGGTTAACTGGGGTCATTCAGACTAGGC | 4.95 | 3.7 | 2.76 | 5.82 |  | 3.07 | 5.41
34 | ATATGTAGGTTAGCTGGGGTCATTCACACTAGGC | 4.14 | 3.12 | 1.95 | 5.25 | 5.01 | 3.56 | 5.37
35 | TATAAAGGGTCAAAGGCCAGAGTACGAATGTCGA | 6.39 | 6.63 | 3.06 | 7.08 | 3.11 | -0.348 | 2.46
36 | CGTCCAAGGTCATAGGAGGTCAATGAAGACAGAT | 6.94 | 7.28 | 3.99 | 7.15 |  | 3.89 | 4.97
37 | AGAATGAGATTACCAAAGATCAGGGAAACGCTTG | 0.145 | 0.36 | -0.574 | 0.178 | -0.261 | -0.869 | -0.177
38 | AGTCAAAGTTTATCTAGGTAACGTAAGATATGCT | 1.12 | 1.41 | 1.93 | 0.551 | 1.6 | -0.0604 | 1.31
39 | CGAACGAGGTCATCCAGGACAGTGAATACATTGA | 6.67 | 6.52 | 4.86 | 7.28 |  | 3.83 | 6.44
40 | AATACAGGGTCATCTTAGGCCAGAGTACGCACAG | 5.61 | 5.2 | 3.85 | 6.42 |  | 2.11 | 3.76
41 | CAAACCAGGTCACAGAGGTCAAAGTCCGTGCGTA | 7.52 | 7.53 | 4.06 | 8.5 |  | 3.92 | 8.47
42 | CAAACCAGGTCAAGAGGTCAAAGTCCGCTTCCCG | 8.29 | 7.56 | 3.21 | 8.5 |  | 3.54 | 5.13

Row | Sequence | PBM binding z-score [1] | PBM binding z-score [2] | PBM binding z-score [3] | PBM binding z-score [4] | PBM binding z-score [5] | PBM binding z-score [6] | PBM binding z-score [7]
43 | AATACAGGGTCACGAGGCCAGAGTAGGTACGAAT | 6.44 | 5.99 | 2.95 | 7.67 | 4.06 | 2.21 | 3.31
44 | GCATATAGGTAATACAAGGTCAAAGTCCGATTGT | 3.39 | 2.81 | 1.43 | 3.97 |  | 3.05 | 2.68
45 | CGTCCAAGGTCATATGAGGTCAGTGAAGACAGAT | 6.88 | 7.55 | 4.62 | 7.07 |  | 4.58 | 6.28
46 | ATATGTAGGTTATCGGGTCATACAGTTTGCGCAT | 3.64 | 2.84 | 1.67 | 3.87 | 3.68 | 2.82 | 3.52
47 | AATACAGGGTGACTAGGCCAGAGTAGGTACGAAT | 0.739 | 0.693 | -0.419 | 0.911 | 0.915 | 0.154 | 0.309
48 | CCTACTGGACCAAGGTCATTGATCAGTCAAAGCA | 3.7 | 2.94 | 1.91 | 3.39 | 3.43 | 2.69 | 3.61
49 | ATCGAAAGGTCGACGAGGTGAGTAAACACCGTTT | 4.4 | 4.12 | 0.855 | 4.54 | 3.78 | 0.706 | 0.649
50 | CCTACTCGGCCAAAAAGGTCATTGATGCCGATAA | 4.7 | 4.45 | 1.13 | 4.82 | 3.33 | 1.22 | 2.91
51 | AGAATGAGGTTACCAAAGTTCAGGGAAACGCTTG | 4.44 | 3.52 | 1.62 | 4.3 | 4.02 | 0.878 | 2.32
52 | TTGCCTAGGTCATTGGGCCAGTATAGTACGCATC | 3.73 | 4.22 | 1.9 | 2.8 | 2.89 | 1.05 | 1.14
53 | ATCTCTAGGTTAAGATAGTTCAGTGAATGCAAAT | 1.73 | 1.87 | 0.534 | 1.14 | 1.81 | 0.578 | 0.933
54 | TCTCGGAGGAAACGAAAGGTCAGAGCTCGACATC | 4.03 | 3.59 | 0.822 | 4.07 | 2.59 | 0.0929 | 0.612
55 | CTACCAAGGTCAACAAGGTCGTTGATTACTATTC | 6.87 | 6.92 | 4.65 | 6.84 |  | 3.68 | 7.86
56 | AGAATGAGGTTAAACGTAGATCAGGGAAGAAAGT | 2.9 | 1.54 | 2.08 | 3.22 | 2.55 | 0.549 | 1.04
57 | CCTACTGGGTCACGAAAGGTCATTGATTCAGTGA | 6.96 | 6.81 | 1.69 | 7.05 |  | 1.82 | 2.59
58 | CGAACGAGGTCACCAGGACAGTGAAGAGGTTGGA | 7.15 | 7.24 | 4.32 |  | 4.66 | 3.86 | 3.87
59 | CGTCAAAGTTCAACTGAGGTAACGTAAAGCACGC | 6.11 | 6.84 | 4.76 | 5.4 | 5.27 | 1.89 | 4.07
60 | CGTCAAAGTTCAACTAAGGTTACGTAAAGCACGC | 6.64 | 7.26 | 4.73 | 6.03 |  | 2.2 | 4.89
61 | CGTCAAAGGTCATAGGAGGTCAGTGAAGACAGAT |  | 8.6 | 3.88 |  |  | 1.85 | 3.84
62 | TCTAGTGGGTCAAAGGTCACACACTCGAAATGCG |  | 7.49 | 2.07 |  | 4.61 | 1.7 | 2.84
